# Source: PubChem BioAssay (EPA / NIEHS)
# Several values for one entry are separate records, joined by “and”; a condition that tells them apart may be missing. Equal values may be shown once. A structure can be active in one record and inactive in another. Activity calls are given as the source filed them. Rule for the calls: active = hit-call score of the fitted dose curve at least 0.9, where 1 is the maximum; inactive = score below 0.9.
# Columns and labels:
# [1] = read-out: Interleukin-8 (IL8), CXCL8 (gene 3576); test: BSK_MyoF_IL8: BioMAP Diversity Plus: MyoF Assay for Interleukin-8 (IL8) Biomarker Activity (AID 2284261); settings: primary human lung fibroblasts
# In short: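 IL-8 levels were measured by ELISA in human lung fibroblasts harvested 24 h after compound addition. Responses were analysed as gain of signal over the DMSO baseline.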
# Decorin, DCN (gene 1634) = test: BSK_MyoF_Decorin: BioMAP Diversity Plus: MyoF Assay for Decorin Biomarker Activity (AID 2284265); settings: primary human lung fibroblasts
# In short: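 Compound is added to lung fibroblast cultures; cells incubate 24 h; decorin is then measured by ELISA; the response is analysed upward against DMSO controls.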
# CD69, CD69 (gene 969) = test: BSK_IMphg_CD69: BioMAP Diversity Plus: IMphg Assay for CD69 Biomarker Activity (AID 2284257); settings: primary human endothelial cells with macrophages
# In short: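 Human venular endothelial cells co-cultured with macrophages; CD69 quantified by ELISA 24 h after compound addition. Activity fitted in the positive direction relative to DMSO baseline; cytotoxicity tracked in parallel cultures via SRB total-protein staining.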
# [2] = read-out: Eotaxin 3, CCL26 (gene 10344); test: BSK_BF4T_Eotaxin3: BioMAP Diversity Plus: BF4T Assay for Eotaxin 3 Biomarker Activity (AID 2284258); settings: primary human bronchial epithelial cells with fibroblasts
# In short: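 Co-culture of human bronchial epithelial cells and dermal fibroblasts, exposed to chemicals for 24 h versus DMSO. Eotaxin-3 quantified by ELISA; cytotoxicity checked in parallel cultures by sulforhodamine B total-protein staining.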
# [3] = read-out: Monocyte Chemoattractant Protein-1 (MCP1), CCL2 (gene 6347); test: BSK_BF4T_MCP1: BioMAP Diversity Plus: BF4T Assay for Monocyte Chemoattractant Protein-1 (MCP1) Biomarker Activity (AID 2284259); settings: primary human bronchial epithelial cells with fibroblasts
# In short: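 Co-culture of bronchial epithelial cells and dermal fibroblasts dosed with chemical; MCP-1 measured by ELISA 24 h later. Activity fitted in positive direction versus DMSO; cytotoxicity checked by SRB staining in parallel cultures.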
# [4] = read-out: Intercellular Adhesion Molecule 1 (ICAM1), ICAM1 (gene 3383); test: BSK_BF4T_ICAM1: BioMAP Diversity Plus: BF4T Assay for Intercellular Adhesion Molecule 1 (ICAM1) Biomarker Activity (AID 2284260); settings: primary human bronchial epithelial cells with fibroblasts
# In short: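 Co-culture of human bronchial epithelial cells and dermal fibroblasts exposed 24 h to chemical; cell-surface ICAM-1 quantified by ELISA. Parallel SRB total-protein staining assessed cytotoxicity; activity fitted relative to DMSO.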
# CD90, THY1 (gene 7070) = test: BSK_BF4T_CD90: BioMAP Diversity Plus: BF4T Assay for CD90 Biomarker Activity (AID 2284262); settings: primary human bronchial epithelial cells with fibroblasts
# In short: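 Co-culture of human bronchial epithelial cells and dermal fibroblasts, 24 h compound exposure. Cell-surface CD90 measured by ELISA relative to DMSO; parallel SRB total-protein staining for cytotoxicity.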
# [5] = read-out: Interleukin-8 (IL8), CXCL8 (gene 3576); test: BSK_BF4T_IL8: BioMAP Diversity Plus: BF4T Assay for Interleukin-8 (IL8) Biomarker Activity (AID 2284263); settings: primary human bronchial epithelial cells with fibroblasts
# In short: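 Human bronchial epithelial cells with dermal fibroblasts co-culture; IL-8 measured by ELISA 24 hours after dosing, fitted vs DMSO. Cytotoxicity tracked in parallel cultures by SRB total-protein staining.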
# [6] = read-out: Interleukin-1 alpha (IL1a), IL1A (gene 3552); test: BSK_BF4T_IL1a: BioMAP Diversity Plus: BF4T Assay for Interleukin-1 alpha (IL1a) Biomarker Activity (AID 2284264); settings: primary human bronchial epithelial cells with fibroblasts
# In short: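 Human bronchial epithelial cells co-cultured with dermal fibroblasts, dosed and read at 24 h. Secreted/surface IL-1α quantified by ELISA; gain-of-signal fitted relative to DMSO baseline. Parallel SRB total-protein staining tracked cytotoxicity.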
# KRT18 (gene 3875) = test: BSK_BF4T_Keratin818: BioMAP Diversity Plus: BF4T Assay for Keratin 818 Biomarker Activity (AID 2284266); settings: primary human bronchial epithelial cells with fibroblasts
# In short: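 Co-culture of human bronchial epithelial cells and dermal fibroblasts, chemical exposure 24 h. Keratin 8/18 measured by ELISA; positive-direction fit vs DMSO. SRB total protein run in parallel cultures for cytotoxicity.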
smiles,measurement,setting,value
C=C1CC/C=C(\C)CC[C@@H]2[C@@H]1CC2(C)C,outcome,[1],inactive
same,AC50,"Decorin, DCN (gene 1634)",31 µM (active)
CC=CC(=O)C1=C(C)C=CCC1(C)C,outcome,[1],inactive
same,outcome,"Decorin, DCN (gene 1634)",inactive
OCCN1CCOCC1,outcome,[1],inactive
same,outcome,"Decorin, DCN (gene 1634)",inactive
CCCCCCCCCC(=O)OCC,outcome,[1],inactive
same,outcome,"Decorin, DCN (gene 1634)",inactive
CCCCCCCC1CCCC1=O (stereo not drawn),outcome,[1],inactive
same,outcome,"Decorin, DCN (gene 1634)",inactive
O=S1(=O)CC(Cl)(Cl)C(Cl)(Cl)C1,outcome,[1],inactive
same,outcome,"Decorin, DCN (gene 1634)",inactive
CC(C)(C)c1cccc(O)c1,outcome,[1],inactive
same,outcome,"Decorin, DCN (gene 1634)",inactive
NC(=O)c1c(Cl)cccc1Cl,outcome,[1],inactive
same,outcome,"Decorin, DCN (gene 1634)",inactive
CC(=O)OC(C)(C)C1CC=C(C)CC1 (stereo not drawn),outcome,[1],inactive
same,outcome,"Decorin, DCN (gene 1634)",inactive
O=C(O)C(F)(F)C(F)(F)C(F)(F)C(F)(F)C(F)(F)C(F)(F)C(F)(F)C(F)F,AC50,"CD69, CD69 (gene 969)",0.257 µM (active)
same,outcome,"CD69, CD69 (gene 969)",inactive
same,AC50,[2],4.86 µM (active) and 2.55 µM (active)
same,AC50,[3],2.81 µM (active) and 1.53 µM (active)
same,AC50,[4],2.59 µM (active) and 3.49 µM (active)
same,outcome,[1],inactive
same,outcome,"CD90, THY1 (gene 7070)",inactive
same,outcome,[5],inactive
same,outcome,[6],inactive
same,AC50,"Decorin, DCN (gene 1634)",22.5 µM (active)
same,outcome,"Decorin, DCN (gene 1634)",inactive
same,outcome,KRT18 (gene 3875),inactive
CC(C)Cc1ccc(C(C)C(=O)O)cc1 (stereo not drawn),outcome,[1],inactive
same,outcome,"Decorin, DCN (gene 1634)",inactive
CC(=O)OCC=C(C)CCC=C(C)CCC=C(C)C,outcome,[1],inactive
same,outcome,"Decorin, DCN (gene 1634)",inactive
C=C(F)C(=O)OC(C(F)(F)F)C(F)(F)F,outcome,"CD69, CD69 (gene 969)",inactive
same,outcome,[2],inactive
same,AC50,[3],47.3 µM (active)
same,outcome,[3],inactive
same,outcome,[4],inactive
same,outcome,[1],inactive
same,outcome,"CD90, THY1 (gene 7070)",inactive
same,outcome,[5],inactive
same,outcome,[6],inactive
same,outcome,"Decorin, DCN (gene 1634)",inactive
same,outcome,KRT18 (gene 3875),inactive
CCOC(=O)CCCCCCCCC(=O)OCC,outcome,[1],inactive
same,outcome,"Decorin, DCN (gene 1634)",inactive
COc1ccccc1NC(=O)CC(C)=O,outcome,[1],inactive
same,outcome,"Decorin, DCN (gene 1634)",inactive
CCOC(=O)C=Cc1ccccc1,outcome,[1],inactive
same,outcome,"Decorin, DCN (gene 1634)",inactive
C=C(C)C(=O)OCCC(F)(F)C(F)(F)C(F)(F)C(F)(F)C(F)(F)C(F)(F)C(F)(F)C(F)(F)F,outcome,"CD69, CD69 (gene 969)",inactive
same,outcome,[2],inactive
same,outcome,[3],inactive
same,outcome,[4],inactive
same,outcome,[1],inactive
same,outcome,"CD90, THY1 (gene 7070)",inactive
same,outcome,[5],inactive
same,outcome,[6],inactive
same,outcome,"Decorin, DCN (gene 1634)",inactive
same,outcome,KRT18 (gene 3875),inactive
CCCCCCCCCCCCS,outcome,[1],inactive
same,AC50,"Decorin, DCN (gene 1634)",3.97 µM (active)
